Bioassay records deposited in PubChem by several laboratories.
Shown are actives, neighbours in structure and some others; about 2.2% of the full set was active somewhere.
VLA-4 inh = inhibition in a human VLA-4 binding assay; hit rate 0.2% among 330,000; VLA-4 expressing cells, ligand binding flow cytometry; inhibition, % (about 7 µM as worked out from the volumes in the protocol); in the data active = inhibition above about 50%
Granule exo inh = lytic granule exocytosis inhibition; AID 651702; TALL-104 LAMP-1 surface exposure, flow cytometry; cells stimulated with thapsigargin and PMA; inhibition, % at 10 µM; hit rate 0.66% among 360,000;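 active = inhibition above about 55%, limit read from the data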
MEX-5 binding = C. elegans MEX-5 TCR-2 RNA binding activity; Q9XUB2; MEX-5/FITC-TCR2 RNA binding, fluorescence polarization; active compounds read low; hit rate 0.38% among 300,000; AID 1832; activity score (negative = inhibition of binding), % at 10 µM;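 active = inhibition past about -25% in most replicates, and total fluorescence under double the plate's negative control median, limit read from the data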
V-ATPase pHluor = alters yeast V-ATPase proton transport | S. cerevisiae, pHLuorin cytosolic pH fluorescence | response, % at 10 µM | AID 504577 | hit rate 0.37% among 350,000; in the data active = response mostly above about 7.3%, no sharp cut-off; inactive = mostly below about 5.4%; note: actives read high
m5-HT2A agonist = mouse HTR2A agonism via beta-arrestin recruitment; activation, % at 7.6 µM; hit rate 0.66% among 360,000; CHO-K1 mHTR2A beta-arrestin complementation, luminescence; percent of 30 µM serotonin response;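 active = activation above a run cutoff, the mean activation of all tested compounds plus 3 SD, cut at about 14% in these data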
GASC-1 inh = human JMJD2C demethylase inhibition; AID 2099; GST-JMJD2C(1-420) H3K9me3 demethylation, DELFIA europium; inhibition, % at 2.35 µM; hit rate 0.069% among 330,000;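 active = more than half of a compound's replicate wells show inhibition beyond 50%, single wells judged on their own value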;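 note: signal counts dimethyl H3K9 product captured on neutravidin plate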
Target sequence (Q9H3R0 1-420 limits assumed): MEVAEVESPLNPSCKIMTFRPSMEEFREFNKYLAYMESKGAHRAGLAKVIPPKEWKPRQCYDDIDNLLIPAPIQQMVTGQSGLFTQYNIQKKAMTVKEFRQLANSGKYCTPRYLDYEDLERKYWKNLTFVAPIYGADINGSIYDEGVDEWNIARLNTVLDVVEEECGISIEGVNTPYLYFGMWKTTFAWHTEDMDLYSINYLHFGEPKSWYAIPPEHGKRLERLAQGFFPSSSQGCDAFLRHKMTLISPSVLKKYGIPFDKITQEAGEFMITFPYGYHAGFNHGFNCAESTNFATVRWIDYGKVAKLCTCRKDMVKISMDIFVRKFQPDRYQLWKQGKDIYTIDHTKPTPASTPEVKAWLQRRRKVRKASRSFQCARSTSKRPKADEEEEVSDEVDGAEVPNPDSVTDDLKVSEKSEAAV
MOR ag counter = activates human mu opioid receptor in HTR2A counterscreen; shares compounds with m5-HT2A agonist; U2OS OPRM1 beta-arrestin PathHunter, luminescence; DMSO 0%, DAMGO 9.3 µM 100%; activation, % at 9.3 µM; hit rate 5.3% among 2,300; AID 624380;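 active = mean activation above the mean of DMSO-only wells plus 3 SD, cut at about 0.5% in these data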
HTR2A ag conf = mouse HTR2A agonism confirmed; activation, % at 7.6 µM; hit rate 19% among 2,300; shares compounds with m5-HT2A agonist; CHO-K1 PathHunter beta-arrestin recruitment, luminescence; DMSO 0%, 30 µM serotonin 100%;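 active = mean activation across triplicates above the hit threshold derived in the original primary screen, cut at about 15% in these data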
A number is an active result; n = inactive; x = not tested or not shown.

SMILES	VLA-4 inh	Granule exo inh	MEX-5 binding	V-ATPase pHluor	m5-HT2A agonist	GASC-1 inh	MOR ag counter	HTR2A ag conf
Cc1ccc(S(=O)(=O)Nc2c(C)n(C)n(-c3ccccc3)c2=O)cc1C(=O)OCC(=O)N1CCCC(C)C1 (stereo not given)	n	n	n	n	16	n	n	n
Cc1ccc(C)c(CN2CCN(c3ncccn3)CC2)c1	n	n	n	n	17.3	n	n	61.8
COc1ccc(OC)c(NS(=O)(=O)c2c(C(=O)N3CCCCCC3)c(C)n(C)c2C)c1	n	n	n	n	n	n	x	x
COc1ccc(CNC(=O)c2ccc(C(C)C)cc2)cc1	n	n	n	n	15	n	n	n
O=C(O)c1ccc(CSc2nnc(-c3ccc(Cl)cc3)o2)cc1	n	n	n	n	n	n	x	x
CC(C)Oc1cccc(C(=O)Nc2ccccc2N2CCOCC2)c1	n	n	n	n	n	n	x	x
OCCN1CCN(c2ncnc3scc(-c4ccc(F)cc4)c23)CC1	n	n	n	n	16	n	n	n
Cn1ccc2c(-c3ccc4c(c3)OCCO4)cc3c(c21)C1CCC3O1 (stereo not given)	x	n	x	x	n	x	x	x
COc1ccccc1CN1CCN(C(=O)c2ccco2)CC1	n	n	n	n	30	n	n	92
Cc1cnc(NC(=O)C2(C)CCN2C(=O)C(C)C)s1 (stereo not given)	x	n	x	x	n	x	x	x
CC(NC(=O)COc1ccccc1)C(=O)N1CCN(c2ccccc2)CC1 (stereo not given)	n	n	x	n	n	n	x	x
CCC(=O)Nc1ccc(C2C(=O)c3ccccc3C2=O)cc1	n	n	n	n	n	n	x	x
Cc1cccc(NC(=O)c2cc3c(=O)n4ccccc4nc3n(CC(C)C)c2=N)c1	68	n	n	n	15	n	n	n
CCOc1ccc(-c2cc(C(=O)N3CCCC3)c3ccccc3n2)cc1	n	n	n	n	14.8	n	n	n
O=C(NCC1CCCO1)c1cc(-c2ccncc2)nc2ccccc12 (stereo not given)	x	n	x	n	n	x	x	x
COc1ccc(CCn2c3c(c(=O)[nH]c2=O)C(NC(=O)c2cccs2)(C(F)(F)F)C(=O)N3)cc1OC (stereo not given)	n	n	n	n	15	n	n	n
CCC1(c2ccccc2)NC(=O)N(CC(=O)N(C)CC(=O)Nc2cccc(OC)c2)C1=O (stereo not given)	n	n	n	n	14.8	n	n	n
CC(C)(C)c1ccc(C(=O)Nc2ccc3c(c2)C(=O)NC3=O)cc1	n	n	n	n	16.5	n	n	n
[N-]=[N+]=NCCN1CCN(CCc2ccccc2)CCC1=O	n	n	n	n	n	n	x	x
O=C(c1cc2nc(-c3ccco3)cc(C(F)(F)F)n2n1)N1CCCc2ccccc21	n	n	n	n	23	n	n	n
CCOc1ccc(CCNC(=O)COC(=O)c2ccc(OC(C)C)cc2)cc1OCC	n	n	n	n	n	n	x	x
COc1ccc(NC2CCCN(C(=O)Cn3ccc(C)n3)C2)cc1OC (stereo not given)	n	n	n	n	15	n	n	n
Cc1cc(C)c(OCC(=O)OCC(=O)N2CCN(C(=O)c3ccco3)CC2)c(C)c1	n	n	n	n	18.8	n	n	n
O=[N+]([O-])c1cccc2cnccc12	x	n	x	n	15	x	n	n
CN(C)c1ccc(NC(=O)C2CCCN(S(=O)(=O)c3ccccc3)C2)cc1 (stereo not given)	n	n	n	n	n	n	x	x
SMILES	VLA-4 inh	Granule exo inh	MEX-5 binding	V-ATPase pHluor	m5-HT2A agonist	GASC-1 inh	MOR ag counter	HTR2A ag conf
CCCCN(C(=O)C1CC(=O)N(Cc2ccc(C)cc2)C1)c1c(N)n(CCCC)c(=O)[nH]c1=O (stereo not given)	n	n	n	n	n	n	x	x
CCOC(=O)C1CCCN1C(=O)C1(NC(C)=O)CCCC1 (stereo not given)	x	n	x	n	n	x	x	x
CCOC(=O)c1ccc(NC(=O)C23CCC(C)(C(=O)O2)C3(C)C)cc1 (stereo not given)	n	n	n	n	18	n	n	n
COc1ccccc1-c1sc2ccccc2c1-c1ccc2c(c1)OCCO2	n	n	x	n	n	n	x	x
Cc1nn(C(=O)CCCC(=O)NCc2ccccc2)c2ccccc12	n	n	n	n	n	n	x	x
CCn1cc(CN2CCN(Cc3ccsc3)C(CCO)C2)cn1 (stereo not given)	n	n	n	n	15	n	n	n
Cc1ccc(C)c(/C=C2\N=C(c3ccccc3F)OC2=O)c1	n	n	n	n	n	n	x	x
CN1OC[C@@H]2CN(Cc3cc(Cl)cc(Cl)c3)[C@H](c3cccc(Oc4ccccc4)c3)C[C@@H]21	x	n	x	n	15	x	n	n
COc1ccccc1C(=O)NC(=O)COC(=O)C1(C)CC1(Cl)Cl (stereo not given)	n	n	n	n	18.0	n	n	n
COc1ccc(N(C)C(=O)c2cc3c(s2)-c2ccc(Cl)cc2S(=O)(=O)C3)c(OC)c1	n	n	n	n	14	n	n	n
COc1ccccc1C(=O)NC(=O)COC(=O)c1ccc([N+](=O)[O-])cc1	n	n	n	n	17.7	n	n	n
CC(CN1CCCC1)C(=O)NN (stereo not given)	n	n	n	n	n	n	x	x
Cn1ccc(C(=O)NC(=S)Nc2ccc([N+](=O)[O-])cc2O)n1	n	n	x	n	n	n	x	x
CN(CC(=O)Nc1cc([N+](=O)[O-])ccc1Cl)Cc1ccc(Br)cc1	n	n	n	n	n	n	x	x
CC(=O)Nc1ccc2nc(CN3CCN(CC(C)C)C(CCO)C3)ccc2c1 (stereo not given)	n	n	n	n	n	n	x	x
Oc1cc2c(cc1CN1CCN(c3ncccn3)CC1)OCO2	n	n	n	n	17.3	n	n	123.1
Cn1c(SCC(=O)NCC2CCCO2)nnc1-c1c[nH]c2ccccc12 (stereo not given)	n	n	n	n	37	n	n	n
COc1ccc(Br)cc1CN1CCN(C(=O)c2ccco2)CC1	n	n	n	n	n	n	x	x
COc1ccc(S(=O)(=O)N2CCOC2CNC(=O)C(=O)NCCc2ccccc2)cc1 (stereo not given)	n	n	n	n	46	n	n	n
COC(=O)C1=C(C)N=C2SC(C#N)=C(N)N2C1c1ccc(OC)cc1 (stereo not given)	n	n	n	n	n	n	x	x
CCOc1ccccc1C1C(C(=O)Nc2ccccc2OC)=C(C)Nc2nc(CCCO)nn21 (stereo not given)	n	n	n	n	30	n	n	n
O=C(NCC(=O)N1CCN(c2ccccc2)CC1)c1ccccc1	n	n	n	n	n	n	x	x
Cc1ccc(NS(=O)(=O)c2cc(C(=O)Nc3cccnc3)ccc2C)cc1	n	n	n	n	n	n	x	x
COc1ccc2nc(SCC(=O)NCc3ccccc3)[nH]c2c1	n	n	n	n	n	n	x	x
CCOC(=O)c1c(NC(=O)COC(=O)c2cccc([N+](=O)[O-])c2)sc(C(=O)N(C)C)c1C	x	n	x	n	n	x	x	x
